This passage reports outcome and fold change results from PubChem BioAssay AID1259240 (Keith Lab, Institute of Cancer Science, University of …, 2017).

Active and inactive are the calls of the source. Cut-off read from the data, not from the text of the source: active = fold change mostly below about -2 (no sharp cut-off); inactive = mostly above about -1.8.

This assay in a line: TERT promoter activity modulators, primary screen, cell-based, luciferase reporter, human (AID 1259240). The conditions noted are these: A2780 TERT promoter luciferase reporter, 16 h; at 20 µM, fold versus average of vehicle-only wells. (In general: Reporter assays use an easily measured gene product as a stand-in for the process of interest.)
Take `CC1=C(C(N)=O)C(c2ccc(Br)cc2)n2nc(CCCO)nc2N1` (stereo unspecified): the compound was called inactive.
`Nc1nc(SCC(=O)c2ccc(O)cc2O)n[nH]1`: the fold change was -1.59 (inactive).
As to `Cn1nc(-c2ccc(C(=O)N3CCCC3)cc2)c2ccccc2c1=O`, the fold change is 1.06 (inactive).
Same read-out and setting: next, `CCN(Cc1ccccc1)C(=O)C1CCCN1S(=O)(=O)c1cccc2nsnc12` (stereo unspecified): 1.58 (inactive); `CCOC(=O)c1sc2nccc3c2c1N=CN3c1ccccc1`: -1.96 (inactive).
The same measure, in the same setting: with `CC(C)(C)NC(=O)Cn1c(=O)oc2ccc(Cl)cc21` the figure was -3.03 (active); with `Cc1nc2c(-c3ccccc3)c(C)nn2c(C)c1CCC(=O)NO`, -1.49 (inactive).
Still for that read-out and setting: next, `O=C(NCc1ccc(Cl)cc1)c1c[nH]n2c(=O)cc(C3CCNCC3)nc12`: -1.87 (inactive); `Cc1cc(C)nc(SCC(=O)Nc2ccc(S(=O)(=O)Nc3onc(C)c3C)cc2)n1`: 1.02 (inactive).
Regarding `Cc1ccc(C2CC(=O)Nc3cc4c(cc32)OCCO4)cc1Br` (stereo unspecified), the fold change was -1.14 (inactive).
Consider `O=c1c2ccccc2[nH]c(=S)n1CCCN1CCc2ccccc2C1`, for which the fold change was -2.32 (active).
On the same count and under the same terms, with `CCOC(=O)C1=C(CS(=O)(=O)c2ccc(F)c(C)c2)NC(=O)NC1c1ccccc1` (stereo unspecified) the figure was 1.21 (inactive); with `O=C1Nc2ccccc2/C1=C\c1cn(Cc2ccccc2F)c2ccccc12`, -1.04 (inactive).
The same measure, in the same setting: next, `COc1cc(NC(=O)C2CCCN(S(=O)(=O)c3ccc4c(c3)oc(=O)n4C)C2)cc(OC)c1` (stereo unspecified): 1.09 (inactive); `COc1ccc(/C=c2\sc3nc(-c4cc(OC)c(OC)c(OC)c4)nn3c2=O)c(OC)c1`: -1.26 (inactive); `CN1CCN(CCNC(=O)Cn2ncc3c4ccccc4n(C)c3c2=O)CC1`: -1.16 (inactive).
